Experimental data taken from the supplement of paper PMC6555819.

Assays:
Experiment in all cases: PBM binding z-score (relative to random genomic background probes); higher = stronger binding; sequences stand for … in GC…GCGATTGACAGCGTAGAATGAAGG
[1] = test system: RARg:RXRa (NR concentration 270 nM, RXRa partner concentration 90 nM)
Method in brief: (§1)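 Binding buffer was PBS pH 7.4 with 2% milk, 0.02% Triton X-100, 1 mM DTT, 0.2 mg/mL BSA and 0.4 mg/ml salmon testes DNA. In it, ligand-free nuclear receptor dimers were incubated 1 h on custom Agilent 4×180K protein-binding microarrays carrying double-stranded probes. Antibodies against each partner (one per run) detected binding, and z-scores were calculated against random background probes after regression normalization of scanned fluorescence.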

[2] = test system: RARg homodimer (NR concentration 270 nM)
Method in brief: as §1

[3] = test system: RXRa DBDmut IVT, anti-RXR (DBD mutation: RXRa K156A/R161A, NR concentration 90 nM)
Method in brief: as §1

[4] = test system: RXRa homodimer (NR concentration 180 nM)
Method in brief: as §1

[5] = test system: THRa:RXRa (NR concentration 90 nM, RXRa partner concentration 90 nM)
Method in brief: as §1

[6] = test system: THRa homodimer (NR concentration 90 nM)
Method in brief: as §1

[7] = test system: VDR homodimer (NR concentration 270 nM)
Method in brief: as §1

| Sequence | PBM binding z-score [1] | PBM binding z-score [2] | PBM binding z-score [3] | PBM binding z-score [4] | PBM binding z-score [5] | PBM binding z-score [6] | PBM binding z-score [7] |
| --- | --- | --- | --- | --- | --- | --- | --- |
| CAAACTAGGTCAAGAGGTCAAAGTTCGCTTCCCG | 8.33 | 7.43 | 3.49 | 8.33 | 4.67 | 2.78 | 5.53 |
| TAGCCTAGGGCATTCAGGGGCCAGTATAGAAAGC | 1.99 | 1.1 | -0.766 | 0.0553 | 1.2 | -0.586 | -0.169 |
| GCTTACAGGTCAAAGGTTATAGCATGAATAGAAT | 7.18 | 5.44 | 2.31 | 9.21 | 4.11 | 0.393 | 1.47 |
| TAGCCTAGGTCATGCGGCCCAGTATAGTGTCGGC | 3.79 | 4.07 | 0.176 | 2.87 | 2.89 | 0.868 | 0.276 |
| CCGAATAGGTTACGAGGGGGCATTCAGTGCGAAT | 3.99 | 2.87 | 1.75 | 3.03 | 4.03 | 0.692 | 3.51 |
| ATATGTAGGTTACATCCGGGTCATCCAGGCTATG | 3.98 | 2.1 | 0.681 | 2.89 | 3.89 | 2.64 | 2.44 |
| TGAATGAGGTTAAATATCAGGGAACGTGGCGTCG | 2.18 | 1.43 | 1.95 | 2.84 | 2.38 | 0.583 | 1.02 |
| CGTCCGAGGTCATAGGAGGTCAGTGAAGACAGAT | 7.12 | 7.76 | 4.48 | 7.49 | 5.37 | 3.58 | 5.17 |
| GGAACGAGGTCATTCGAGTTGATAGCATGGCGAT | 6.09 | 6.21 | 4.87 | 7.11 | 4.76 | 2.26 | 6.31 |
| CCTACTGGGCCGTTCAGAGGTCATTGATCATATG | 3.7 | 2.47 | 0.516 | 3.46 | 2.86 | 1.42 | 2.97 |
| CTATGTGGGTTAAGGGGGTCATTCAGTTTGAAAG | 5.36 | 4.42 | 3.34 | 6.11 | 4.29 | 3.69 | 6.5 |
| AATACAGGGTAACTAGGCCAGAGTAGGTACGAAT | 0.64 | 0.567 | -0.0804 | 0.664 | 0.631 | -0.0802 | 0.108 |
| ATCGAAAGGTCGAAGGTGCGTATACCCACCCGAA | 3.93 | 3.91 | 1.37 | 4.23 | 1.66 | -0.362 | 0.858 |
| CCTGCTAGGTCATGGTCAGCGAATCTACAGTATG | 4.05 | 4.93 | 1.92 | 3.09 | 2.9 | 1.16 | 0.226 |
| CCTAGCAGGCCAATCTAGGTCACTCAAGGCTTGA | 1.5 | 1.85 | 0.439 | 0.64 | 4.18 | 1.57 | 0.1 |
| GATACAGGGTCAAGGTCAGAGTACGCGTATTGAT | 6.26 | 6.78 | 2.78 | 6.63 | 4.45 | 3.55 | 4.39 |
| TCTGCTAGGTCAACGATGGTCAGTTAATCTGCTA | 4.12 | 4.95 | 0.834 | 2.5 | 2.93 | 0.73 | -0.183 |
| ATCGAAAGGTCCAAGGTGAGTATACCCACCCGAA | 0.919 | 1.08 | 0.0908 | 0.853 | 1.35 | 0.653 | 0.214 |
| GCTGCTAGGTCAACTGATGGTCATCTAAAGCTCG | 5.46 | 5.43 | 1.87 | 3.25 | 3.09 | 1.12 | 0.187 |
| CCTACTGGGCCAAAAAGGTCATTGATGCCGATAA | 4.72 | 4.42 | 0.661 | 5.23 | 3.12 | 0.474 | 2.01 |

| Sequence | PBM binding z-score [1] | PBM binding z-score [2] | PBM binding z-score [3] | PBM binding z-score [4] | PBM binding z-score [5] | PBM binding z-score [6] | PBM binding z-score [7] |
| --- | --- | --- | --- | --- | --- | --- | --- |
| GCTAGTTGGTCAGTAAAATGTCACACACCGGTCG | 0.584 | 0.697 | 0.121 | 0.272 | -0.216 | -0.123 | 0.162 |
| TCTTGTAGGTCAATAGAGGTTAAGAAAGTGCGCT | 4.56 | 5.15 | 1.88 | 4.31 | 4.71 | 0.329 | 1.63 |
| CAAACTAGGTCACTAAAGGTCAAAGTCGAATGAC | 7.43 | 7.86 | 2.41 | 7.61 | 5 | 2.19 | 3.72 |
| CGAACAAGGTCATTGACAGGACAGTGAATAGTAA | 6.27 | 5.95 | 4.45 | 5.53 | 3.96 | 2.16 | 3.2 |
| CGTCTAAGGTCATAGGAGGTCAGTGAAGACAGAT | 7.35 | 7.8 | 4.42 | 7.22 | 5.51 | 4.81 | 4.89 |
| CCTCGGAGGACAACAGGAGGTCATAGCTGCCAGA | 3.93 | 3.78 | 1.1 | 3.09 | 3.58 | 1.5 | 2.44 |
| TCTAGTTGGTCACGGAGGTCACAAACGACGGGTA | 4.49 | 5 | 0.949 | 4.62 | 3.39 | 2.07 | 2.78 |
| TAGCCTAAGTCATGCGGGCCAGTATAGTGTCGGC | -0.283 | -0.412 | -0.949 | -0.136 | -0.34 | -0.848 | -1.04 |
| AGAATGAGGTCACCAAAGATCAGGGAAACGCTTG | 6.82 | 7.16 | 4.12 | 7.51 | 4.63 | 3.75 | 3.69 |
| TCGCCTAGGTCATGGGCCAGTATACCACGCGAAC | 4.24 | 4.78 | 1.21 | 3.7 | 3.15 | 1.58 | 0.535 |
| GCTGCTAGGTCAACTGATGGTCACCTAAAGCTCG | 5.53 | 5.1 | 1.29 | 3.52 | 3.38 | 1.69 | 0.0494 |
| TCTAGTTGGTCTAAGGTCACACACTCGAAATGCG | 4.63 | 4.37 | 2.21 | 4.71 | 4.63 | 5.66 | 2.99 |
| ACTCGGAGGACAAAGGTCAGGGCTACGCCAGTGA | 6.45 | 5.95 | 0.934 | 6.71 | 3.63 | 1.02 | 1.33 |
| CTCGAAAGGTCGTGCTCAGATGAGTATACCAAAC | 4.06 | 3.84 | 1.66 | 4.62 | 2.22 | -0.171 | 1.15 |
| TAGCCTAGGTCGTTCAGGGGCCAGTATAGAAAGC | 3.43 | 1.27 | 0.406 | 0.583 | 2.04 | -0.169 | 0.675 |
| TCGTGTAGGTTACGGGGGCATTCAGGGATGAAGA | 4.09 | 3.31 | 2.75 | 3.35 | 4.09 | 2.66 | 3.98 |
| CCTTACGGGTCACTCCAGGTTATATCATCGGAGT | 4.35 | 4.43 | 1.46 | 4.17 | 5.19 | 0.814 | 1.49 |
| GATACAGGGTCAGCTACAGGCCAGAGTATGGAAA | 5.37 | 4.29 | 1.25 | 4.23 | 2.83 | 0.162 | 0.801 |
| TGTCAACGTTCAAAGGTAACGTAAGTATCCACAC | 1.28 | 1.09 | -0.465 | 1.27 | 1.46 | -0.221 | -0.0342 |
| CGAACTACGTCATCCAGGACAGTGAATACATTGA | 0.374 | 0.537 | 0.498 | 0.2 | 1.27 | 1.03 | 0.313 |

| Sequence | PBM binding z-score [1] | PBM binding z-score [2] | PBM binding z-score [3] | PBM binding z-score [4] | PBM binding z-score [5] | PBM binding z-score [6] | PBM binding z-score [7] |
| --- | --- | --- | --- | --- | --- | --- | --- |
| TAGCCTAGGTCATACAGGGGCCAGTATAGAAAGC | 5.98 | 4.71 | 1.04 | 3.26 | 3.27 | 0.799 | 0.824 |
| ACGCGGAGGACAAAGGTCAGAGCTACGCCAGTGA | 6.23 | 5.34 | 0.687 | 5.4 | 3.38 | 0.463 | 0.908 |
| TCTCGGAGGACACCAAAGGTCAGAGCTCGACATC | 4.82 | 5.32 | 0.814 | 4.15 | 3.65 | 1.2 | 1.11 |
| CGAACTAGGTCGTCCAGGACAGTGAATACATTGA | 0.869 | 1.08 | 1.02 | 0.72 | 2.27 | 0.874 | 0.591 |
| CCTACTCGGCCAAAAAGGTCATTGATGCCGATAA | 4.7 | 4.45 | 1.13 | 4.82 | 3.33 | 1.22 | 2.91 |
| TAGCCTAGGTCATTCAGGGGCCACTATAGAAAGC | 6.46 | 4.76 | 1.94 | 3.21 | 3.89 | 1.05 | 1.92 |
| ATTTGTAGGTTACATCCGGGTCATTCAGGCTATG | 4.18 | 2.41 | 1.3 | 3.47 | 3.85 | 3.39 | 4.18 |
| CGCACTAGGTCATCCAGGACAGTGAATACATTGA | 3.99 | 4.51 | 2.26 | 2.76 | 3.73 | 2.4 | 1.76 |
| CGAACGAGGTCAAAGGACAGTGAAAGGCGACGTA | 6.46 | 6.17 | 4.61 | 6.91 | 3.88 | 1.79 | 3.52 |
| CGTCCAAGGACAATGCTAGGTCAGTGAAAGCATT | 1.34 | 1.85 | 0.603 | 0.146 | 2.91 | 1.91 | 0.161 |
| CGTCCAAGGTCAGCGGGTCAGTGAAAGCGACGTG | 6.32 | 6.61 | 2.67 | 4.98 | 3.74 | 2.34 | 1.76 |
| TCTAGTTGGTCACGGAGGGCACACACGACGGGTA | 2.15 | 2.4 | 0.575 | 1.35 | 1.03 | 0.258 | 0.915 |
| GTTACAGGGTCAAGGCCAGAGTACGCGTATTGAT | 5.65 | 5.24 | 2.91 | 6.16 | 3.62 | 1.53 | 2.86 |
| ATATGTAGGTTAGCTGGGGTCCTTCAGACTAGGC | 0.698 | 0.529 | 0.183 | 0.692 | 3.45 | 0.268 | 0.249 |
| AGTCAAAGTTCAGGACGACGTAACGTAAAGCACG | 3.78 | 4.45 | 2.93 | 2.66 | 2.02 | 0.216 | 2.05 |
| TGTCAATGTTCAAAGGTAACGTAAGTATCCACAC | 0.811 | 0.759 | -0.404 | 0.776 | 1.24 | -0.064 | -0.453 |
| TATAAAGGGTCAAAGGCCAGAGTACGAATGTCGA | 6.39 | 6.63 | 3.06 | 7.08 | 3.11 | -0.348 | 2.46 |
| CCTTACGGGTCACGTGGTTATAGCACGACGAGCG | 5.5 | 5.1 | 1.32 | 6.08 | 3.04 | 0.0729 | 0.82 |
